# In ChEMBL document CHEMBL1961873, “Compounds: GSK PKIS; Assays: Nanosyn kinase panel” (2012):
# Legend:
# [1] = target: T1, Serine/threonine-protein kinase D2 (Homo sapiens) (UniProt Q9BZL6); conditions: at 1 µM;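 note: mean value of PRKD2 inhibition, from the GSK PKIS screening panel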
# T1 sequence (whole entry): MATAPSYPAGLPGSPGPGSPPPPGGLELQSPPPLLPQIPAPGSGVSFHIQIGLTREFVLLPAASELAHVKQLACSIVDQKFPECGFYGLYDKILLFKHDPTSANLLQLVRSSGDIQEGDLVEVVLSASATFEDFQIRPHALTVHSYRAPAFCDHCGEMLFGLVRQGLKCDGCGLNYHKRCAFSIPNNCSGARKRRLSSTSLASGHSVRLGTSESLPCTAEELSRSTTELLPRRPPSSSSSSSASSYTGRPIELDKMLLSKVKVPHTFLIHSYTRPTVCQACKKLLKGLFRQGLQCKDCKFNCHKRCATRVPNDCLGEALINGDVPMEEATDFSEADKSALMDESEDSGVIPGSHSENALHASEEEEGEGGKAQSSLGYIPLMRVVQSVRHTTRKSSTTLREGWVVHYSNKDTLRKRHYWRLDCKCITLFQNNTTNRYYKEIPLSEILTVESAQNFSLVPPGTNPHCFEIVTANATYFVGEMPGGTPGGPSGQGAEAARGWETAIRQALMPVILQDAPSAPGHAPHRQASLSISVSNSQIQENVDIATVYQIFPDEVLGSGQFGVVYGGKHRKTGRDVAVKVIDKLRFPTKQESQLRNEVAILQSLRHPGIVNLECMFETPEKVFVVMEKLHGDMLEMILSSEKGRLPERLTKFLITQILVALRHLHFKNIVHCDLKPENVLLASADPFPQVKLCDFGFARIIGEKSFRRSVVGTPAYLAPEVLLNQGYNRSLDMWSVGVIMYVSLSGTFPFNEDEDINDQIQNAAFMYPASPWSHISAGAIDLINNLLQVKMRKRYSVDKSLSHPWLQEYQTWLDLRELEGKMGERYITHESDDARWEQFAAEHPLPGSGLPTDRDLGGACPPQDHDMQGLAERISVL
# [2] = target: T2, Serine/threonine-protein kinase D3 (Homo sapiens) (UniProt O94806); conditions: at 0.1 µM
# T2 sequence (whole entry): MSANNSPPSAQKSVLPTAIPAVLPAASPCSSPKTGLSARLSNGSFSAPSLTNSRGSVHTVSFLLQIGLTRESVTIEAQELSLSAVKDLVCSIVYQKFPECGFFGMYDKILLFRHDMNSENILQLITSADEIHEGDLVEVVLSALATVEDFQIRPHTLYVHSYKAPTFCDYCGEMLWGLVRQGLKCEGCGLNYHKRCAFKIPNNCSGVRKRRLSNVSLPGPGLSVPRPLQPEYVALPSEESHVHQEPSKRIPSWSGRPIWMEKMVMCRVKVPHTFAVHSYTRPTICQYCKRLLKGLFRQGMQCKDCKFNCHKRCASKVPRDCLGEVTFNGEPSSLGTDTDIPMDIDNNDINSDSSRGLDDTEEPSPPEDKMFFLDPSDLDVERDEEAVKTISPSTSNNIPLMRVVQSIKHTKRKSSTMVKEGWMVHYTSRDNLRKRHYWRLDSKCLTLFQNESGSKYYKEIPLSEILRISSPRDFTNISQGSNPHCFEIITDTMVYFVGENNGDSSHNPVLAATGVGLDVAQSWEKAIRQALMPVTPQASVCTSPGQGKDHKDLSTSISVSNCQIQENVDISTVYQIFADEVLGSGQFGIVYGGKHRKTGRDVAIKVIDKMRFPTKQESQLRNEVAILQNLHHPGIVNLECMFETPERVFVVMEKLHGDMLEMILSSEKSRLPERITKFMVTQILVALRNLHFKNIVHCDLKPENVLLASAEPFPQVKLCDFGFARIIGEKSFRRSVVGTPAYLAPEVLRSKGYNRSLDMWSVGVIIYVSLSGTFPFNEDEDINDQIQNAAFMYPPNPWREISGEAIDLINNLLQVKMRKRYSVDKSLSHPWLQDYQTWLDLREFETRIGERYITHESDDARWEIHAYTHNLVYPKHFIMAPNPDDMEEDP
# [3] = target: T2, Serine/threonine-protein kinase D3 (Homo sapiens); conditions: at 1 µM
# [4] = target: T3, cGMP-dependent protein kinase 1 (Homo sapiens) (UniProt Q13976); conditions: at 0.1 µM
# T3 sequence (whole entry): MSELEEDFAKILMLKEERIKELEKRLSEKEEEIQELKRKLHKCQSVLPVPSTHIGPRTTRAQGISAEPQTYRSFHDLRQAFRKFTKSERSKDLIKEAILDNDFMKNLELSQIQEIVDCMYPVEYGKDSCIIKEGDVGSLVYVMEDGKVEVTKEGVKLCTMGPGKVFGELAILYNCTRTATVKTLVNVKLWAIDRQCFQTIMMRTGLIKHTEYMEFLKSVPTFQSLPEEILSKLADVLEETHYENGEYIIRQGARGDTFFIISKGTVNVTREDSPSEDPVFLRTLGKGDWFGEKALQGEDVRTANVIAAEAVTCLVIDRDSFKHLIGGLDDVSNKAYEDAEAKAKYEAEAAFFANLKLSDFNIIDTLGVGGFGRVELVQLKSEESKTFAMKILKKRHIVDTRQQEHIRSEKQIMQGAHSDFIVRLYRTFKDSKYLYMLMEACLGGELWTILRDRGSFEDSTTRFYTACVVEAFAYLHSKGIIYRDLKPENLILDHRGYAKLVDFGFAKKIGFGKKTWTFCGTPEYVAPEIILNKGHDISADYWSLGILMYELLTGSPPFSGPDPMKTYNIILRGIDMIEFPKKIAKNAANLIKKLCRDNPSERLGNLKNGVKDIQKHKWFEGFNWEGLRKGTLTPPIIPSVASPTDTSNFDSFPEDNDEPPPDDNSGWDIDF
# [5] = target: T3, cGMP-dependent protein kinase 1 (Homo sapiens); conditions: at 1 µM
# [6] = target: T4, cGMP-dependent protein kinase 2 (Homo sapiens) (UniProt Q13237); conditions: at 0.1 µM
# T4 sequence (whole entry): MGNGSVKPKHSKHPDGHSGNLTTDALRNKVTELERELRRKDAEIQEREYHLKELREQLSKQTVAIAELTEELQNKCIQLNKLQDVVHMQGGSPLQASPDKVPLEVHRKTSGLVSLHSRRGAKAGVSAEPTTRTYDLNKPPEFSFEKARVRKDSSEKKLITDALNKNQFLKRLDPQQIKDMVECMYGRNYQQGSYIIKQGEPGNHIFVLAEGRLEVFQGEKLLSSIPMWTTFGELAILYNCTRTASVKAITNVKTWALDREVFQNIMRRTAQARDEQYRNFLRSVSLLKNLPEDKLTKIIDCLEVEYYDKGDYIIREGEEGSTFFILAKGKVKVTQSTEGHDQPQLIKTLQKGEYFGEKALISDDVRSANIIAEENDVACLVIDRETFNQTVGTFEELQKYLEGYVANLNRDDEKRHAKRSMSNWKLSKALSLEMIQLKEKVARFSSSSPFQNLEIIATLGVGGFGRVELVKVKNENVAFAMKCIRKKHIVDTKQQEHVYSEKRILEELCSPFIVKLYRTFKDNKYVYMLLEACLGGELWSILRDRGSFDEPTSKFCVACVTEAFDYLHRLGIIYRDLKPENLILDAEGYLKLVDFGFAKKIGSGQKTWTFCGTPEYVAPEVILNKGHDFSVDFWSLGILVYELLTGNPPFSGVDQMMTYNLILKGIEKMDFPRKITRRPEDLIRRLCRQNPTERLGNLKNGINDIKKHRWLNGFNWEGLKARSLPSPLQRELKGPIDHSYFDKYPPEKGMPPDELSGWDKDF
# [7] = target: T4, cGMP-dependent protein kinase 2 (Homo sapiens); conditions: at 1 µM
# [8] = target: T5, cAMP-dependent protein kinase catalytic subunit PRKX (Homo sapiens) (UniProt P51817); conditions: at 0.1 µM
# T5 sequence (whole entry): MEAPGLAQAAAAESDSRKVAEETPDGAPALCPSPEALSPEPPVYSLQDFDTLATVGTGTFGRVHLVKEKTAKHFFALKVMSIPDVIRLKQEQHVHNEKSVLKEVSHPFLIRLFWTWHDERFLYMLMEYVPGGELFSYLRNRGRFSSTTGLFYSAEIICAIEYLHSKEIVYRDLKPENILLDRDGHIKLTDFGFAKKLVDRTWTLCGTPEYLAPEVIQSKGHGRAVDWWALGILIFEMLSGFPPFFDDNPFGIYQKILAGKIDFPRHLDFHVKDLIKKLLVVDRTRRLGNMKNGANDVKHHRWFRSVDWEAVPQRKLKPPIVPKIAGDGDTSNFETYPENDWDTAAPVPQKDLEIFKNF
# [9] = target: T5, cAMP-dependent protein kinase catalytic subunit PRKX (Homo sapiens); conditions: at 1 µM
# [10] = target: Rho-associated protein kinase 1 (Homo sapiens) (UniProt Q13464); conditions: at 0.1 µM;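 note: values are mean percent inhibition of ROCK1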
# Rho-associated protein kinase 1 (Homo sapiens), sequence (Q13464 2-1354 limits assumed): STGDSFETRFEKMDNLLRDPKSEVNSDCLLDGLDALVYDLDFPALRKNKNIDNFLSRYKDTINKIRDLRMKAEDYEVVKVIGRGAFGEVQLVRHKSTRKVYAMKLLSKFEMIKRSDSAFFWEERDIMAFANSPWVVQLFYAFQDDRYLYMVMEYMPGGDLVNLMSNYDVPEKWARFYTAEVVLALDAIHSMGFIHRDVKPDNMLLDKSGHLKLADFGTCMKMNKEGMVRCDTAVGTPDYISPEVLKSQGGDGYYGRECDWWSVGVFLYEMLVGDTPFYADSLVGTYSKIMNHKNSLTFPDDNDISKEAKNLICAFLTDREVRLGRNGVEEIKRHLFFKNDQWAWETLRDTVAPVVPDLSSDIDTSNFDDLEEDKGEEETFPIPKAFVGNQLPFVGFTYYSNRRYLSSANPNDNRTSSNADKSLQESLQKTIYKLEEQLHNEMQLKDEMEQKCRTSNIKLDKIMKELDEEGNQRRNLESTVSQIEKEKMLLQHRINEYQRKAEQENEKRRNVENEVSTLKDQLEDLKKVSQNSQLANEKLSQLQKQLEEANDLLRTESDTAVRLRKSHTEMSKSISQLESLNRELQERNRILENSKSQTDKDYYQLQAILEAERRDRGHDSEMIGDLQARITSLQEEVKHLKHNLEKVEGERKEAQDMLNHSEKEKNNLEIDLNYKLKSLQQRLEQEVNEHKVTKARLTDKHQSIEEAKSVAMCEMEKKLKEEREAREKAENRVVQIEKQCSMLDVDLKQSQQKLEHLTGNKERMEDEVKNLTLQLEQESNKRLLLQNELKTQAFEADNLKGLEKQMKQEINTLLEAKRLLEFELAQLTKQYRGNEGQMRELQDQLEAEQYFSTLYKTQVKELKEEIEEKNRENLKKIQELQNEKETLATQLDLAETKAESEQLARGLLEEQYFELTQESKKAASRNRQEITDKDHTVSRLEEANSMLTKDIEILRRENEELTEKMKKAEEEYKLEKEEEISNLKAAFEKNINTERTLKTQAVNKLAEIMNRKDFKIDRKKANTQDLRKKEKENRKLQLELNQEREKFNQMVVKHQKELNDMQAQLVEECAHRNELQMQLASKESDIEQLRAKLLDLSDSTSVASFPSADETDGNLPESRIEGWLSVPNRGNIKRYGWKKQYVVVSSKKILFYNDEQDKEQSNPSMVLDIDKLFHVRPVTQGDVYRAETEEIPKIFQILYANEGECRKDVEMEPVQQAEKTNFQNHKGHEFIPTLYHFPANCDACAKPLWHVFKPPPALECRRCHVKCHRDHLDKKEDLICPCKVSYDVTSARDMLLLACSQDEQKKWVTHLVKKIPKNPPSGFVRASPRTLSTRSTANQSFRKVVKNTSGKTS
SMILES,inhibition [1] [%],inhibition [2] [%],inhibition [3] [%],inhibition [4] [%],inhibition [5] [%],inhibition [6] [%],inhibition [7] [%],inhibition [8] [%],inhibition [9] [%],inhibition [10] [%]
O=C1NC(=O)C(c2ccc(Cl)cc2)=C1Nc1ccc(Cl)c(C(=O)O)c1,-0.34,-1.37,-0.38,-0.49,-0.47,-1.52,-0.68,-1.61,-1.33,-0.15
CC1=C(C(=O)Nc2ccc3[nH]ncc3c2)C(c2ccc(Cl)c(Cl)c2)CC(=O)N1 (centres undefined),5.98,1.11,9.26,10.1,50,5.19,34.7,14.8,59.2,68.6
CN(C)c1cc2c(Nc3ccc4nc(Cc5ccccc5)[nH]c4c3)ncnc2cn1,5.15,5.52,6.09,5.01,6.25,2.1,4.22,2.16,2.25,5.7
O=C1NC(=O)C(N2CCc3ccccc32)=C1c1ccc(Cl)cc1,4.56,5.53,6.02,3.3,4.19,2.11,4.33,1.91,0.77,1.88
Cc1cc(O)cc(C)c1/C=C/c1cncc(-c2nn[nH]n2)c1,4.1,2.66,4.77,2.15,4.8,2.47,3.8,1.59,1.75,1.38
COc1cc2ncn(-c3cc(O[C@H](C)c4ccccc4Cl)c(C(N)=O)s3)c2cc1OC,4.06,2.93,2.62,3.62,4.56,3.5,5.66,2.91,–,1.18
COc1cc2ncn(-c3cc(OCc4ccccc4C(F)(F)F)c(C(N)=O)s3)c2cc1OC,-1.87,0.67,-0.49,2.93,0.86,1.68,1.12,1.89,2.8,1.68
CCN1CCC(CC(=O)Nc2n[nH]c3nc(-c4cccs4)c(Br)cc23)CC1,-1.32,-2.16,-0.88,-1.47,-0.36,-0.23,1.17,-0.98,0.48,0.12
COC(=O)Nc1nc2cc(Oc3ccc(NC(=O)Nc4cccc(C(=O)O)c4)cc3)ccc2[nH]1,-1.55,-2.32,-3.85,-0.28,2.77,1.1,0.86,0.76,1.8,0.24
NCc1ccc(-c2nc(-c3ccc(Cl)c(O)c3)c(-c3ccncc3)[nH]2)cc1,4.23,0.72,1.93,0.03,2.4,-0.25,3.58,-0.67,-2.14,-0.61
CCn1c(-c2nonc2N)nc2c(C#CC(C)(C)O)nc(CN3CCCC3)cc21,6.86,1.31,6.41,4.4,10.7,5.6,37.8,10.5,42,0.15
Cc1nnc(-c2ccc(C)c(-c3ccc(C(=O)Nc4cccc(C#N)c4)cc3)c2)o1,3.13,2.37,3.16,0.21,2.16,1.21,3.35,0.63,1.68,-0.21
Nc1nc(-c2ccc3c(c2)C(=Cc2cc(Br)c(O)c(Br)c2)C(=O)N3)cs1,-1.39,-1.58,-1.34,0.42,1.43,-0.63,1.49,-0.49,0.42,-0.08
NC(=O)c1ccc(-c2nc(-c3ccccn3)c(-c3ccc4c(c3)OCO4)[nH]2)cc1,6.06,2.14,5.59,0.18,3.55,1.83,3.18,1.66,2.01,0.07
O=C1NC(=O)C(c2cccc(Cl)c2)=C1Nc1ccc(O)c(Cl)c1,3.16,0.75,1.47,0.66,2.21,1.23,5.33,-0.43,-1.53,0.21
O=C1NC(=O)C(c2ccccc2Cl)=C1Nc1cccc(O)c1,2.71,2.73,2.86,2.17,3.29,1.54,4.57,2.14,4.07,3.29
COc1ccc(-c2nn3ncccc3c2-c2ccnc(Nc3ccc(Cl)c(C(F)(F)F)c3)n2)cc1,4.34,2.86,3.78,0.21,0.97,0.9,2.46,0.84,3.14,1.25
Cc1ccc(NC(=O)c2ccnc(N3CCCC3)c2)cc1-c1ccc(C(=O)NCC2CC2)cc1,9.48,3.21,10.1,2.12,6.39,3.92,6.54,1.47,2.53,10
CS(=O)(=O)CCNCc1ccc(-c2ccc3ncnc(Nc4ccc(OCc5cccc(F)c5)c(C(F)(F)F)c4)c3c2)o1,5.13,4.32,3.88,2.84,5.15,1.78,3.11,2.44,4.07,1.46
COc1cccc(-n2ncc3c(N/N=C/c4cccc(F)c4)ncnc32)c1,-1.18,-0.44,-0.79,2.15,3.23,2.4,3.95,1.69,2.08,0.34
CCn1c(-c2nonc2N)nc2c(C#CC(C)(C)O)nc(OC[C@@H](N)c3ccccc3)cc21,8.54,-0.8,8.35,17.7,63.5,35.9,73.3,78.2,79.3,5.46
COc1cc2c(cc1Nc1nc(N3CCc4ccccc43)c3cc[nH]c3n1)N(C(=O)CN(C)C)CC2,3.6,1.51,4.37,2.84,2.75,2.18,2.75,0.6,-1.42,0.33
CS(=O)(=O)CCN(CC#N)Cc1ccc(-c2ccc3ncnc(Nc4ccc(OCc5cccc(F)c5)c(Cl)c4)c3c2)o1,-4.76,-2.15,-3.08,2.42,3.06,0.52,0.66,1.58,1.54,0.99
NS(=O)(=O)c1cccc(-c2ccc3c(NC(=O)C4CC4)n[nH]c3c2)c1,-0.76,-0.43,0.3,0.48,0.57,0.6,1.3,0.01,1.02,1.29
CCn1c(-c2nonc2N)nc2c(N3CCCC3)nccc21,-0.31,-0.29,0.75,0.96,3.63,1.09,9.26,0.17,0.74,3.22
NC(=O)c1cccc(Nc2nccc(Nc3cccc4[nH]ncc34)n2)c1,5,-3.05,4.5,-0.53,5.24,0.86,7.93,7.81,9.23,0.94
CCc1cccc(NC(=O)Nc2ccc(Oc3ccc4nc(NC(=O)OC)[nH]c4c3)cc2)c1,1.88,1.72,0.75,-0.2,3.08,0.88,0.86,0.91,3.18,12.1
COc1ccc(-c2coc3ncnc(N)c23)cc1,6.47,4.56,7.56,2.84,3.68,2.51,3.93,1.76,1.11,3.01
